PfHsp90 yeast 2: growth inhibition of PfHsp90-expressing yeast, primary screen, antimalarial PfHsp90 inhibitor project, S. cerevisiae, BacTiter-Glo luminescence, single point, set 2; BacTiter-Glo ATP, 48 h; yeast lacking PDR1 and PDR3 efflux regulators; inhibition, % at 9.4 µM; 310,000 compounds, 0.32% hits;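 active = every replicate shows inhibition above about 80%, whatever the replicate mean, limit read from the data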;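 also: 0% = DMSO neutral controls and 100% = 20 µM radicicol positive controls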
tim23-1 inh: growth inhibitors of tim23-1 mutant yeast, primary screen, luminescence, uHTS; 330,000 compounds, 1.3% hits; S. cerevisiae tim23-1 growth, BacTiter-Glo luminescence, 24 h; inhibition, % at 20 µM; AID 463212, 2010;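 active = growth inhibition of the mutant yeast at or above 50%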;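 also: temperature-sensitive mutant grown at 25 °C; plate controls were DMSO-treated mutant yeast for no effect and medium wells lacking yeast for full effect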
V-ATPase pHluor: regulators of yeast V-ATPase proton pumping, primary screen, pHLuorin cytosolic pH fluorescence; S. cerevisiae; response, % at 10 µM; 350,000 compounds, 0.37% hits; AID 504577, 2011; in the data active = response mostly above about 7.3%, no sharp cut-off; inactive = mostly below about 5.4%; also: actives read high
tim10-1 inh: growth inhibitors of tim10-1 mutant yeast, primary screen, luminescence, uHTS; S. cerevisiae tim10-1 ts strain growth, BacTiter-Glo, 24 h; inhibition, % at 20 µM; 330,000 compounds, 2.2% hits;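 active = inhibition of at least 40%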;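 also: mutant grown at 25 °C; 0% = DMSO wells with yeast and 100% = wells holding no yeast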
TIM10 inh: growth inhibitors of isogenic TIM10 control yeast, primary screen, counter-screen for tim10-1 yeast inhibitor project, luminescence, uHTS; S. cerevisiae TIM10 strain growth, BacTiter-Glo luminescence, 24 h; inhibition, % at 10 µM; 330,000 compounds, 1.4% hits; AID 463195, 2010;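 active = inhibition of 40% or more at the single tested concentration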;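 also: wild-type TIM10 isogenic control strain grown at permissive 25 °C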
tim10-1 confirm: growth inhibitors of tim10-1 mutant yeast, confirmation, single concentration, luminescence, S. cerevisiae | shares compounds with tim10-1 inh | S. cerevisiae tim10-1 ts strain growth, BacTiter-Glo, 24 h | inhibition, % at 20 µM | 7,400 compounds, 56% hits | AID 463213, 2010;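 active = inhibition of yeast growth at or above a set limit in either of two repeat tests at 20 µM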;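 also: tim10-1 mutant grown at permissive 25 °C to find synthetic lethal compounds; 0% = DMSO yeast wells and 100% = medium wells without yeast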
TIM10 conf: growth inhibitors of wild-type TIM10 yeast, confirmation, counter-screen for tim10-1 synthetic lethality project, single concentration, luminescence, S. cerevisiae; shares compounds with TIM10 inh; AID 463215, 2010; 4,600 compounds, 63% hits; S. cerevisiae tim10 strain growth, BacTiter-Glo luminescence, 24 h; inhibition, % at 10 µM;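 active = inhibition of yeast growth at or above a set limit in either of two replicates at 10 µM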;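 also: this counterscreen used the strain with wild-type TIM10; 0% = yeast with DMSO and 100% = medium wells lacking yeast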
tim23-1 conf: tim23-1 mutant yeast growth inhibitors, confirmation, luminescence, single concentration. shares compounds with tim23-1 inh. S. cerevisiae tim23-1 growth, BacTiter-Glo luminescence, 24 h. inhibition, % at 20 µM. 4,400 compounds, 83% hits. AID 463218, 2010;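 active = inhibition above about 39% in either of two replicate wells at 20 µM, limit read from the data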;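 also: temperature-sensitive tim23-1 mutant grown at 25 °C; 0% = DMSO wells with yeast and 100% = medium wells without yeast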
An asterisk follows results filed as active; . = not tested or not shown. An excerpt weighted towards active compounds, which were near 3.7% of everything screened.

SMILES | PfHsp90 yeast 2 | tim23-1 inh | V-ATPase pHluor | tim10-1 inh | TIM10 inh | tim10-1 confirm | TIM10 conf | tim23-1 conf
Cc1ccc(C(=O)NCC(=O)OC(C)C(=O)NC2CCCc3ccccc32)cc1 (configuration not stated) | -5 | 18 | -4 | 22 | 6 | . | . | .
Nc1ccc(C(=O)OCc2nc3cc4ccccc4cc3[nH]2)cc1 | -40 | -9 | -1 | -38 | -28 | . | . | .
Cc1cc(NC(=O)COc2ccccc2C)ccc1NC(=O)c1ccco1 | 4 | 18 | -3 | -33 | 8 | . | . | .
O=C(Nc1ccc(Cl)cc1Cl)c1ccc2c(c1)OCCO2 | 9 | 20 | -4 | 4 | 2 | . | . | .
COc1cc(/C=C2\SC(c3ccc(C)cc3)=NC2=O)cc(OC)c1O | -17 | 53* | -3 | 54* | 44* | 38* | 40* | 49*
Cc1ccc(S(=O)(=O)N2CCOC23CCN(C(=O)c2ccccc2Br)CC3)cc1 | -8 | 19 | -2 | 28 | -5 | . | . | .
O=C(/C=C/c1cccc(Cl)c1)c1ccc([N+](=O)[O-])o1 | 108* | 95* | 16 | 94* | 96* | 96* | 99* | 99*
Cc1ccc(OC(=O)CCNC(=O)c2ccccc2Cl)c(Br)c1 | -16 | 26 | -2 | 30 | 10 | . | . | .
CCN(CC)S(=O)(=O)c1ccc(NCCc2ccccn2)nc1 | 21 | 17 | -2 | 8 | 15 | . | . | .
CCOC(=O)C(CCc1ccccn1)c1ccccc1 (configuration not stated) | . | . | -2 | . | . | . | . | .
CC(C)NC(=O)N(C)C[C@H]1Oc2ncc(Br)cc2C(=O)N([C@H](C)CO)C[C@@H]1C | . | . | 0 | . | . | . | . | .
COc1cc(-c2nnc(COC(=O)c3ccc([N+](=O)[O-])o3)o2)cc(OC)c1OC | . | . | 2 | . | . | . | . | .
Cc1c(C#N)c(N=CN(C)C)c(C(=O)c2ccc(Br)cc2)n1-c1ccccc1 | 22 | 56* | 0 | 41* | 42* | 25 | 22 | 35
N#C/C(=C\c1ccc(O)c(O)c1)C(=O)N1CCc2ccccc21 | 5 | 26 | -1 | 16 | 7 | . | . | .
O=C1/C(=C/c2ccccn2)SC(=S)N1Nc1ncc(C(F)(F)F)cc1Cl | 3 | . | -6 | . | . | . | . | .
O=C(N/N=C\c1ccc([N+](=O)[O-])o1)C1COc2ccccc2O1 (configuration not stated) | -25 | 57* | 0 | 57* | 31 | 49* | . | 42*
CCOC(=O)C1CCN(C(=O)c2ccc(OCC(=O)Nc3cccc(C(F)(F)F)c3)cc2)CC1 | 8 | 54* | 2 | 56* | 54* | 56* | 53* | 53*
C=CCNC(=O)/C(C#N)=C/c1ccccc1[N+](=O)[O-] | -6 | 56* | -1 | 46* | 50* | 48* | 25 | 46*
CCc1ccc(/C=C2/C(=O)N(c3ccccc3)C(=S)N2CC(=O)OC)s1 | 13 | 42 | 0 | 27 | 12 | . | . | .
Cc1ccc(NC(=O)CN(C)C(=O)COC(=O)[C@@H](NC(=O)c2ccccc2F)C(C)C)cc1 | -43 | -2 | -1 | -7 | 5 | . | . | .
O=C(NCCO)c1cccc2c1C(=O)c1ccccc1-2 | -3 | 5 | 0 | 2 | -1 | . | . | .
Cc1ccc(-n2nnnc2SCC(=O)N2CCc3ccccc3C2)cc1 | 14 | 54* | 1 | 46* | 41* | 41* | 34* | 41*
Fc1ccc(NC(=S)Nc2ccc(F)c(Cl)c2)cc1Cl | -15 | 72* | 0 | 71* | 53* | 61* | -15 | 65*
Nc1ncnc2c1nc(Sc1ccc(Cl)cc1)n2[C@@H]1O[C@@H]2COP(=O)(O)O[C@H]2[C@H]1O | -4 | -16 | -2 | -1 | 0 | . | . | .
O=S(=O)(c1cccc(-c2nc3ccccc3s2)c1)N1CCOCC1 | . | 53* | -2 | 41* | 43* | 40* | 30* | 40*
SMILES | PfHsp90 yeast 2 | tim23-1 inh | V-ATPase pHluor | tim10-1 inh | TIM10 inh | tim10-1 confirm | TIM10 conf | tim23-1 conf
C/C(=N\NC(=O)c1ccc(CN2CCc3ccccc3C2)cc1)c1ccccc1O | 21 | 74* | -1 | 47* | 45* | 29 | 48* | 79*
O/C=c1\ccc2cccc3nc(C(F)(F)F)nc1c23 | 8 | 50* | 4 | 63* | 52* | 54* | 51* | 50*
N#CC(c1cccc(Cl)c1)c1ccc2c(C(F)(F)F)cc(C(F)(F)F)nc2n1 (configuration not stated) | 16 | 79* | 6 | 88* | 75* | 70* | 65* | 72*
N/C(=N\OC(=O)CCC1CCCC1)c1ccc(Cl)cc1 | . | 59* | -1 | 61* | 79* | 61* | 73* | 65*
COc1cccc(CN2c3ccc(Br)cc3C(=O)CS2(=O)=O)c1 | -25 | 57* | -4 | 40* | 32 | 38* | . | 60*
CC(=C/c1ccccc1)/C=N/N1CCN(Cc2ccc(C)cc2)CC1 | -3 | 8 | 1 | -46 | 4 | . | . | .
Nc1cc(Cl)nc(N/N=C/c2c(O)ccc3ccccc23)n1 | -3 | 66* | -1 | 50* | 45* | 38* | -9 | 70*
CCOC(=O)C1=C(CN2CC(C)CC(C)C2)NC(=O)NC1c1ccc2c(c1)OCO2 (configuration not stated) | . | 10 | -1 | -3 | -22 | . | . | .
O=[N+]([O-])c1ccc(CNc2ccc(Cl)cc2)s1 | -8 | 61* | -2 | 57* | 56* | 54* | 65* | 68*
COC(=O)c1cc(-c2ccc(NC(C)=O)cc2)nc2ccccc12 | -8 | 53* | . | 50* | 36 | 38* | . | 57*
C/C(=N/Nc1nc(-c2ccccc2)cc(-c2ccc(F)cc2)n1)c1cccc(N)c1 | -25 | 55* | -5 | 46* | 52* | 44* | 0 | 53*
COc1ccc(Br)cc1CN(C)CC(=O)NCCc1ccc(S(N)(=O)=O)cc1 | -64 | 6 | 2 | 7 | -2 | . | . | .
CNC(=S)N1CCC(NC(=O)C(Cc2ccccc2)NC(C)=O)CC1 (configuration not stated) | 20 | -4 | 1 | 10 | 0 | . | . | .
CC(=O)Oc1oc(-c2ccccc2)nc1C=Nc1ccccc1 | -7 | 77* | -2 | 53* | 41* | 49* | 44* | 76*
O=c1oc(-c2ccccc2Cl)nc2ccsc12 | 1 | 70* | -4 | 44* | 34 | 35* | . | 60*
C=CCNC(=O)/C(C#N)=C/c1c(C)nn(-c2ccccc2)c1Cl | -15 | 72* | -14 | 71* | 67* | 76* | 65* | 72*
Cc1ccc(NC(=S)NC(=O)C2CC2)cc1Cl | -2 | 61* | 0 | 49* | 30 | 14 | . | 49*

Screening data: PubChem BioAssay, several laboratories
